Data as given in the supplement of paper PMC10849652.
The full data set covers some 8,800 targets. This sample favours those with a hit. About 0.5% of all pairs of compound and target were hits.

Key:
Experiment in all cases: log2 fold change, soluble protein after heating vs DMSO (PISA); higher = thermal stabilisation; K562 lysate, 10 uM; active = over 0.2 and 3.5 SD of the protein, either way, in both replicates (recomputed)
ibrutinib = compound: C=CC(=O)N1CCC[C@@H](n2nc(-c3ccc(Oc4ccccc4)cc3)c3c(N)ncnc32)C1 [ibrutinib]
How it was run: (§1)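 K562 pellets were dounce-homogenised in PBS pH 7.4 containing 1 mM MgCl2, and the crude extract, at 1 mg/mL protein, was exposed to 10 μM compound for 30 min. Aliquots were heated for 3 min across 48°C-58°C, pooled, brought to 0.5% NP-40 at 4°C and spun at 21,000xg for 90 min, with the supernatant taken as soluble protein. TMTpro 16plex LC-MS/MS with equalised channel sums quantified that protein. Values are log-two fold changes in thermal stability relative to solvent controls, taken from duplicates.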

[1] = compound: CC(=O)c1cnc2ccc(-c3cc(Cl)c(O)c(Cl)c3)nc2c1N[C@H]1CC[C@H](CN(C)C)CC1
How it was run: as §1

[2] = compound: CC1=C(C2=C(C=C1)C(=O)C3=CC=CC=C3N2CCCN)C
How it was run: as §1

[3] = compound: CC1=CC=C(C=C1)SC2=C3C=C(SC3=CN=C2)C(=O)N
How it was run: as §1

ralimetinib = compound: CC(C)(C)Cn1c(N)nc2ccc(-c3[nH]c(C(C)(C)C)nc3-c3ccc(F)cc3)nc21 [ralimetinib]
How it was run: as §1

[4] = compound: CC(C)(O)CC(=O)NCCn1ccc2ncnc(Nc3ccc(Oc4cccc(C(F)(F)F)c4)c(Cl)c3)c21
How it was run: as §1

[5] = compound: CC(C)C1=C2N=C(C=C(N2N=C1)NCC3=CC=CC=C3)NCCCCCCN
How it was run: as §1

[6] = compound: CC1=C(C(CC(=O)N1)C2=CC=C(C=C2)C(F)(F)F)C(=O)NC3=C(C=C4C(=C3)C=NN4)F
How it was run: as §1

[7] = compound: CC1=C(C=C(C=C1)NC(=O)C2=CC(=CC=C2)C(C)(C)C#N)NC3=CC4=C(C=C3)N=CN(C4=O)C
How it was run: as §1

[8] = compound: CC1=C(C=C(C=C1)NC(=O)C2=CC(=CC=C2)N(C)C)NC(=O)C3=CC=C(C=C3)O
How it was run: as §1

Measured: log2 fold change

PHGDH, A0A286YFE1
inactive: ibrutinib 0.032 | [1] 0.084 | [2] -0.458 | [3] 0.107

PCBP2 (UniProt F8VRH0)
inactive: [1] -0.014 | ralimetinib 0.087 | [4] -0.033 | [5] 0.051 | [6] 0.129 | [7] 0.017 | [8] 0.012 | [3] 0.027

PIM1 isoform 2 (UniProt P11309)
inactive: ibrutinib -0.138 | ralimetinib 0.042 | [4] 0.122 | [5] -0.038 | [6] -0.014 | [2] 0.054 | [7] 0.01 | [8] 0.054

PLXND1 (UniProt Q9Y4D7)
inactive: ibrutinib 0.138 | ralimetinib -0.081 | [4] -0.07 | [5] 0.046 | [6] -0.023 | [2] 0.112 | [7] -0.033 | [8] 0.218

PPP2CA (UniProt E7ESG8)
inactive: [6] 0.239

PIAS2 (UniProt O75928)
Sequence of UniProt O75928 (O75928 whole entry, looked up): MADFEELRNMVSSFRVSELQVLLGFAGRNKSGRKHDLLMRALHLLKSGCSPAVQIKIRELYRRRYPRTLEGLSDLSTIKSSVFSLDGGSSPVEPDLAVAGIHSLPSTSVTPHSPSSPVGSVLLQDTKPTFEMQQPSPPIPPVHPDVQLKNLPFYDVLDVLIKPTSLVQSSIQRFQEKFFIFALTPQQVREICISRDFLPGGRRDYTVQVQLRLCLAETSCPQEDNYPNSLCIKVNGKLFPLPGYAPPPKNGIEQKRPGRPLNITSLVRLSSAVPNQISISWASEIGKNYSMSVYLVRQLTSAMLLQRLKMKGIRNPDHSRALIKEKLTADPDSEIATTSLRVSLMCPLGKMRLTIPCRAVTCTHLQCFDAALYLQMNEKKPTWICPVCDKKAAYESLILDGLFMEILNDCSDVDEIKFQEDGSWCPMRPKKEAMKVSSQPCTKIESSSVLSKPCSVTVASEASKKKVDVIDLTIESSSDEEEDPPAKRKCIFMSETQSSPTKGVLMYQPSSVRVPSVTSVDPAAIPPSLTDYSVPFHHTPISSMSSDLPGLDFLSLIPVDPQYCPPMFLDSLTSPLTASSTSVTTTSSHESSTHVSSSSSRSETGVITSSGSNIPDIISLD
inactive: ralimetinib 0.019 | [4] 0.006 | [5] -0.017 | [6] 0.039 | [2] 0.052 | [7] -0.001 | [8] -0.002

PHC1 (UniProt P78364)
Sequence of UniProt P78364 (P78364 whole entry, looked up): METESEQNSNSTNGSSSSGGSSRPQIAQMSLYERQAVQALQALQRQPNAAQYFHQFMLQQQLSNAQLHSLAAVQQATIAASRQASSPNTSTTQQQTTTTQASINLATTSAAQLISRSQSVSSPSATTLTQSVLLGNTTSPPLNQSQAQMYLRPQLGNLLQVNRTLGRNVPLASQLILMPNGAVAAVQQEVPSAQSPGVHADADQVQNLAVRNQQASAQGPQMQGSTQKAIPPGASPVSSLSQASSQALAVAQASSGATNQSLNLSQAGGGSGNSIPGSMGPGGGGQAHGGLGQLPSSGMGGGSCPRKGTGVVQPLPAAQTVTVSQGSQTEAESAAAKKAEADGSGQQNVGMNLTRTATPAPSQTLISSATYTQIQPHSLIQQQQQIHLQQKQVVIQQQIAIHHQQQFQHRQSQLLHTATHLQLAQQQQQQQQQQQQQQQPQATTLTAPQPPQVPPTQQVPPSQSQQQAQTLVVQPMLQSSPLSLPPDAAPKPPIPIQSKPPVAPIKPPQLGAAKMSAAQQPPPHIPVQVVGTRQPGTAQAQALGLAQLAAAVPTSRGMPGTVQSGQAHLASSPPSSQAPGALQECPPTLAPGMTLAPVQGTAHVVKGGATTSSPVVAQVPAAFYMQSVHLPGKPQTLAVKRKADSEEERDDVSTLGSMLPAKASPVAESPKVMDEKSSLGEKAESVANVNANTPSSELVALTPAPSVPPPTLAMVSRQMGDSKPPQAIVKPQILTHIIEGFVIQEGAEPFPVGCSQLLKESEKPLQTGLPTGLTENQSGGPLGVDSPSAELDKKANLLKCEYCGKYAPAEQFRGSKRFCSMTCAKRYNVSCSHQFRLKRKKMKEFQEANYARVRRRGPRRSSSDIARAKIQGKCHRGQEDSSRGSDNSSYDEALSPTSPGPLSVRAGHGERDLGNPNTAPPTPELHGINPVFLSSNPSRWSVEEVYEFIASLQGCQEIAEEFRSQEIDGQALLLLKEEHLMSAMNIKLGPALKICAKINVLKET
inactive: ibrutinib 0.027 | [6] 0.044 | [2] -0.117
active: [7] 0.443

PFN1 (UniProt I3L3D5)
inactive: ibrutinib -0.045 | [1] -0.053 | ralimetinib 0.045 | [4] -0.033 | [6] -0.013 | [8] 0 | [3] 0.031

NA (UniProt Q4G0T1)
inactive: ralimetinib 0.016 | [4] -0.096 | [5] -0.119 | [2] -0.061 | [7] -0.158 | [8] -0.151

PPP2R5B (UniProt Q15173)
inactive: ibrutinib 0.042 | [1] 0.033 | ralimetinib 0 | [4] -0.046 | [5] -0.055 | [2] 0.009 | [7] 0.026 | [8] 0.08 | [3] -0.053

PHKG1 isoform 2 (UniProt Q16816)
Sequence of UniProt Q16816 (Q16816 whole entry, looked up): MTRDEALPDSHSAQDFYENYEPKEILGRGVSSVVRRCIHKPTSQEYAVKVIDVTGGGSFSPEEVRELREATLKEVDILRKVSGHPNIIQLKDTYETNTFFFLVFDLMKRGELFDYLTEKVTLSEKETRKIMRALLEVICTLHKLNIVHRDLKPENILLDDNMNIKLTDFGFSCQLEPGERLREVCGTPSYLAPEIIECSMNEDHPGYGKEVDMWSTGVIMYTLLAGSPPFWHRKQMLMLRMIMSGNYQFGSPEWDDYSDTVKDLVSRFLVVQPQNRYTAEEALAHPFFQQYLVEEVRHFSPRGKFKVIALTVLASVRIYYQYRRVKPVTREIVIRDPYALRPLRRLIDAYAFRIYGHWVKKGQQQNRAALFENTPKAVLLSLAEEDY
inactive: [1] 0.595 | ralimetinib 0.02 | [4] -0.016 | [5] -0.003 | [6] -0.117 | [2] -0.196 | [7] 0.017 | [8] -0.02 | [3] -0.086

PRIMPOL (UniProt Q96LW4)
inactive: ibrutinib 0.062 | ralimetinib 0.055 | [4] -0.027 | [5] 0.048 | [6] -0.055 | [2] -0.034 | [7] 0.078 | [8] 0.049

PDIA4, A0A499FI48
inactive: [2] -0.017 | [7] -0.066

PPME1 (UniProt Q9Y570)
Sequence of UniProt Q9Y570 (Q9Y570 whole entry, looked up): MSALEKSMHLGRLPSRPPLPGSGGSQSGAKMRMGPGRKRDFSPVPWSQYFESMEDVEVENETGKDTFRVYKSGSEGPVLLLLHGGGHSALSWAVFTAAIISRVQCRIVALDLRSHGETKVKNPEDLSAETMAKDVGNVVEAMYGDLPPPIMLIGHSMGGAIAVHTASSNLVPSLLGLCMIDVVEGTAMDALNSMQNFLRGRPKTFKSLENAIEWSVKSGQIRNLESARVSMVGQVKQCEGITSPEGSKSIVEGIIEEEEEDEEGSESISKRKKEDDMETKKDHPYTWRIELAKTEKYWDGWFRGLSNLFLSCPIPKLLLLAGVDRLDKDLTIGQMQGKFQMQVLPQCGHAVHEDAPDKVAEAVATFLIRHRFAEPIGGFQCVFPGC
inactive: ibrutinib -0.038 | [1] -0.072 | [5] -0.238 | [2] -0.018 | [3] -0.077

PPT2, A0A140T9Y1
inactive: [6] -0.142

PTK2 isoform 2 (UniProt Q05397)
inactive: ibrutinib 0.173 | [1] -0.047 | [5] -0.002 | [2] -0.138 | [3] -0.053

PRRG1 (UniProt O14668)
Sequence of UniProt O14668 (O14668 whole entry, looked up): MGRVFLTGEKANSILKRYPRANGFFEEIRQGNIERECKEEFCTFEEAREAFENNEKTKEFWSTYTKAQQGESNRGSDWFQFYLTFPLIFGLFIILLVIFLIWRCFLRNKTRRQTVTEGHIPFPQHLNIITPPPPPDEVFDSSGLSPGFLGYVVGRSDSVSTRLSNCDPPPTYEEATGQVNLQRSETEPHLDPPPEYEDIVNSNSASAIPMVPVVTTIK
inactive: ralimetinib 0.081 | [4] 0.072 | [8] -0.033

PCLAF (UniProt Q15004)
inactive: ibrutinib 0.025 | ralimetinib 0.035 | [4] -0.014 | [5] -0.011 | [6] 0.003 | [2] -0.041 | [7] 0.034 | [8] -0.005

PRR4 (UniProt Q16378)
inactive: [1] -0.009 | ralimetinib -0.188 | [4] 0.305 | [5] 1.86 | [6] 1.73 | [8] 0.1 | [3] -0.23

POM121C (UniProt A8CG34)
inactive: ibrutinib -0.167 | [1] 0.008 | ralimetinib -0.127 | [4] 0.016 | [5] 0.028 | [8] -0.028 | [3] 0.034

PDE4DIP (UniProt E9PS60)
inactive: [5] 0.037 | [6] -0.113 | [2] 0.076 | [7] 0.234

PRG4 (UniProt Q92954)
inactive: ibrutinib 0.267 | [1] -0.002 | ralimetinib 0.037 | [4] -0.109 | [6] -0.091 | [2] -0.029 | [7] -0.027 | [8] 0.035 | [3] 0.034

PFKFB4 (UniProt Q16877)
Sequence of UniProt Q16877 (Q16877 whole entry, looked up): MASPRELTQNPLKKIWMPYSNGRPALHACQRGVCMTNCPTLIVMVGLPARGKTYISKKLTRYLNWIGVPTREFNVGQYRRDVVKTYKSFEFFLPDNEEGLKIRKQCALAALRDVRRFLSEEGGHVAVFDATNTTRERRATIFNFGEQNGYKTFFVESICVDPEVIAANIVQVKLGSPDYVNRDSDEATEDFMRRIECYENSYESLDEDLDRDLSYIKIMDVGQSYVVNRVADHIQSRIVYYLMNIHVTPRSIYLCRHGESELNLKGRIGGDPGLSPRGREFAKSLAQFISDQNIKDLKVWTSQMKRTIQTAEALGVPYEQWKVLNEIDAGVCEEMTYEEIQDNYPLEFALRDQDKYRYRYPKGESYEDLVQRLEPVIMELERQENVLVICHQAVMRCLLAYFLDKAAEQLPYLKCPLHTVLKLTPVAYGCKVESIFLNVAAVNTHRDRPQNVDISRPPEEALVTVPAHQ
inactive: ibrutinib 0.022 | [1] -0.005 | ralimetinib 0.1 | [4] -0.032 | [5] -0.004 | [2] -0.008 | [7] -0.003 | [8] 0.093 | [3] 0.011

PPP1R14C (UniProt Q8TAE6)
inactive: ibrutinib 0.067 | [1] 0.007 | ralimetinib 0.057 | [4] 0.042 | [6] -0.028 | [2] -0.097 | [8] -0.123 | [3] 0.068

POLR2F (UniProt U3KPV3)
inactive: [2] 0.223

PREP (UniProt H0Y5Y0)
inactive: [1] -0.051 | [3] 0.029

PCBP2 (UniProt F8W0G4)
inactive: ibrutinib -0.27 | ralimetinib -0.061 | [4] -0.282 | [5] -0.175 | [6] -0.045 | [2] -0.083 | [8] 0.049

PPP2R5C isoform 2 (UniProt Q13362)
Sequence of UniProt Q13362 (Q13362 whole entry, looked up): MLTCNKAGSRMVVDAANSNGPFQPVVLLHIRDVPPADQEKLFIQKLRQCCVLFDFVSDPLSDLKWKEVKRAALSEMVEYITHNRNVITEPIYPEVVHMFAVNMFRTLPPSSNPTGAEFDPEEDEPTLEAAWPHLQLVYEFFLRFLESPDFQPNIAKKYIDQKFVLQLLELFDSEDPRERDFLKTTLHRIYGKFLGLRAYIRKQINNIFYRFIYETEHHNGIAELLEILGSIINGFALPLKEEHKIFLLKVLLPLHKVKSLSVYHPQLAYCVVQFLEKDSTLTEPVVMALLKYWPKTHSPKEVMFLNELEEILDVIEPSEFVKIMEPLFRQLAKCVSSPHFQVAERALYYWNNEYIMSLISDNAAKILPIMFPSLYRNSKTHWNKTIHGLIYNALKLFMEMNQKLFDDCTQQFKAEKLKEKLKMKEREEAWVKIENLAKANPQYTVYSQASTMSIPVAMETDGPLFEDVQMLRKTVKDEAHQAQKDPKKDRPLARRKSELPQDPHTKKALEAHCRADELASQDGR
inactive: ibrutinib -0.145 | ralimetinib -0.016 | [4] -0.02 | [5] 0.02 | [6] -0.012 | [2] 0 | [7] -0.155 | [8] 0.08

PICALM (UniProt H0YCY1)
inactive: [5] -0.155

PNPLA4 (UniProt P41247)
Sequence of UniProt P41247 (P41247 whole entry, looked up): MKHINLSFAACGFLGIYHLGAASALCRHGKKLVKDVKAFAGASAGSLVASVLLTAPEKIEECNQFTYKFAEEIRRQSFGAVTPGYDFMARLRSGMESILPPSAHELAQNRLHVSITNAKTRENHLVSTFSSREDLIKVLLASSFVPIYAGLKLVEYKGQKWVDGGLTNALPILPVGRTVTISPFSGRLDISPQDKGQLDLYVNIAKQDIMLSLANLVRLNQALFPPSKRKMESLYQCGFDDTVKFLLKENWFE
inactive: ralimetinib 0.14 | [4] -0.099 | [2] -0.116 | [7] -0.052 | [8] 0.046

PHF14 (UniProt O94880)
active: [6] 0.454
inactive: ibrutinib -0.014 | [1] 0.03 | ralimetinib -0.024 | [4] -0.055 | [2] -0.003 | [8] -0.042 | [3] -0.128

PHOSPHO2 (UniProt C9JD35)
inactive: [7] 0.09

PIK3CG (UniProt P48736)
inactive: ibrutinib -0.017 | ralimetinib 0.02 | [4] -0.047 | [5] -0.027 | [6] -0.054 | [2] -0.071 | [7] -0.025 | [8] 0.01

PFN3 (UniProt P60673)
inactive: [1] 0.042 | [6] -0.02 | [7] -0.03 | [3] -0.02

PPIC (UniProt P45877)
inactive: ibrutinib 0.278 | ralimetinib -0.17 | [4] 0.057 | [5] -0.021 | [6] -0.139 | [2] 0.138 | [7] 0.102 | [8] 0.05

PMS1 (UniProt P54277)
Sequence of UniProt P54277 (P54277 whole entry, looked up): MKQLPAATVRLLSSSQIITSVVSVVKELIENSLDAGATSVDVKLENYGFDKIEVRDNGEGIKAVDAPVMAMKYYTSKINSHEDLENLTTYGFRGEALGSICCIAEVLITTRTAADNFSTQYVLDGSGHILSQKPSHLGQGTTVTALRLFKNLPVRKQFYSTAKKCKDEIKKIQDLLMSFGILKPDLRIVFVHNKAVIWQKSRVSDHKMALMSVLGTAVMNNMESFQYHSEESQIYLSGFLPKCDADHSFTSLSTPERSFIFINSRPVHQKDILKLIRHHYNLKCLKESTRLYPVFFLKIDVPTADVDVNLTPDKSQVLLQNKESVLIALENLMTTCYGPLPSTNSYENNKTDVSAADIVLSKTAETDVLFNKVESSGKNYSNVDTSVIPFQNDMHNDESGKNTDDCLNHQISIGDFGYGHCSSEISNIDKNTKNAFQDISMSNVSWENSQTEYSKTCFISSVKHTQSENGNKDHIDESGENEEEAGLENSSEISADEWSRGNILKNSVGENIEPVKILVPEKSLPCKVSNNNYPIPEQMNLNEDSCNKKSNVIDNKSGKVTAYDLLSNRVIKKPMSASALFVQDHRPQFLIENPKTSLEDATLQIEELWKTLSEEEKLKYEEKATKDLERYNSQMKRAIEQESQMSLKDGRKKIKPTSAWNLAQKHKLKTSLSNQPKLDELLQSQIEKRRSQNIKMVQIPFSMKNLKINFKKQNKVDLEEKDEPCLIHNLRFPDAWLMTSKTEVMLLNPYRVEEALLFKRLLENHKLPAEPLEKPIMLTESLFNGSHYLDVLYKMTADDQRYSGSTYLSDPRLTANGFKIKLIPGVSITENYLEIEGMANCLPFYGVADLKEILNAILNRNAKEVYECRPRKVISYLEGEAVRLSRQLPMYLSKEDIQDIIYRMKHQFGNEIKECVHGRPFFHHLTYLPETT
inactive: ibrutinib 0 | ralimetinib -0.015 | [4] -0.021 | [5] 0.025 | [6] -0.052 | [2] 0.022 | [7] -0.02 | [8] 0.009

PPM1H (UniProt Q9ULR3)
inactive: ibrutinib 0.058 | [1] -0.032 | ralimetinib -0.008 | [4] -0.035 | [5] 0.019 | [2] -0.028 | [7] 0.048 | [8] -0.007 | [3] 0.02

POLR2M (UniProt Q6EEV4)
Sequence of UniProt Q6EEV4 (Q6EEV4 whole entry, looked up): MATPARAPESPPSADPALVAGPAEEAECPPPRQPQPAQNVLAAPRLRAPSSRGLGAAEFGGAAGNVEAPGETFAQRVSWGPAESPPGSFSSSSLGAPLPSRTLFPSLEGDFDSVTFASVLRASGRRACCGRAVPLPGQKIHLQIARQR
inactive: ibrutinib 0.005 | [1] -0.07 | [5] -0.109 | [2] 0.007 | [7] 0.157 | [3] 0.078
